# Source: PubChem (several laboratories)
# RecA splice inh = blocks M. tuberculosis RecA intein splicing | cell-free RecA intein splicing, fluorescence | inhibition, % (no concentration beside the values) | 290,000 compounds, 0.75% hits | AID 2221; in the data active means inhibition above about 30%;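 further: 0% = vehicle wells and 100% = reference inhibitor control wells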
# Target sequence (P9WHJ3 whole entry, looked up, canonical isoform): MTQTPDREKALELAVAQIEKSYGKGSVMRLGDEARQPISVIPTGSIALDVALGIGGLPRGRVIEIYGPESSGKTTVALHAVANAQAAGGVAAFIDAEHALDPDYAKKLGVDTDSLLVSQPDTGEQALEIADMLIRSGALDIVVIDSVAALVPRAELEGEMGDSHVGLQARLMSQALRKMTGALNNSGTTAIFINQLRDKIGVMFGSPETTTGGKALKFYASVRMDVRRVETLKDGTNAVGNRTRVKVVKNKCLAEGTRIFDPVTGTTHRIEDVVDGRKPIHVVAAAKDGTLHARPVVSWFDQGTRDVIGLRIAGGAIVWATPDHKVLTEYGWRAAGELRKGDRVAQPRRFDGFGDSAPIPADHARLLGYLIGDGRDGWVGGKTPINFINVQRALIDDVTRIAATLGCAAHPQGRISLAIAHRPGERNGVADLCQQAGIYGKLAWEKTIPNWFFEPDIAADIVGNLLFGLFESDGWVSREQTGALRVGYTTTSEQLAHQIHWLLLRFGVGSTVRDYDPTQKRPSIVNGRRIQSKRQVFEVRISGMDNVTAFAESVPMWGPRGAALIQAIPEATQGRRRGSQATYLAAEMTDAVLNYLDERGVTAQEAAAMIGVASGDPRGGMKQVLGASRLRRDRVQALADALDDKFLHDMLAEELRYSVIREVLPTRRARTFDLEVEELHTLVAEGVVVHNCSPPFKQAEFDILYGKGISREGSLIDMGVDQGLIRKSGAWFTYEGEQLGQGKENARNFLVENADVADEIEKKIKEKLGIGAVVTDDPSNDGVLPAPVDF
# Mtb FBA inh = inhibitors of M. tuberculosis fructose-bisphosphate aldolase; P9WQA3; inhibition, % at 1 µM; AID 588726; purified M. tuberculosis FBA, fluorescence read-out; 360,000 compounds, 2.3% hits;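 further: 0% = vehicle and 100% = reference inhibitor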
# CCHFV vOTU inh = blocks the CCHF virus ovarian tumor domain protease. AID 651958. 370,000 compounds, 0.55% hits. CCHFV vOTU protease, Pep-AMC fluorescence. inhibition, % at 11.5 µM; in the data active means inhibition above about 30%; further: 0% = vehicle wells with enzyme and 100% = no enzyme wells
# GDH-TPI counter-1 = inhibits GDH-TPI coupling enzymes, artifact for Mtb FBA screen; inhibition, % at 4.8 µM; GDH-TPI coupled enzyme counterscreen, NADH absorbance; 360,000 compounds, 1.2% hits; AID 588335; in the data active means inhibition above about 30%;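 further: 0% = DMSO wells and 100% = wells lacking the enzyme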
# Mtb FBA confirm = confirmation of M. tuberculosis fructose-bisphosphate aldolase inhibitors. 5,600 compounds, 78% hits. inhibition, % at 1 µM. purified M. tuberculosis FBA, fluorescence read-out. AID 651616. shares compounds with Mtb FBA inh;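 further: 0% = vehicle wells and 100% = reference inhibitor wells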
# GDH-TPI counter-2 = inhibits GDH-TPI coupling enzymes, flagging Mtb FBA hits. inhibition, % at 1 µM. shares compounds with Mtb FBA inh. GDH-TPI coupled enzyme counterscreen, fluorescence. AID 652141. 5,600 compounds, 81% hits; in the data active means inhibition above about 10%
# Active calls of the source: *; i = inactive; nt = no result given; + = active, no number. This is a sample that favours compounds with a hit; in the whole collection about 4.2% have one here. Unless noted, no stated cut-off is given here; in the data, active means inhibition above about 27%; inactive means the rest.
SMILES,RecA splice inh,Mtb FBA inh,CCHFV vOTU inh,GDH-TPI counter-1,Mtb FBA confirm,GDH-TPI counter-2
Cc1c(C)c2c(OCC(=O)NCc3cccnc3)cc3c(c2oc1=O)CCC(C)(C)O3,-3,57*,-22,22,69*,52*
c1cn2c(-c3ccoc3)cncc2n1,nt,26,-16,3,nt,nt
CCN1CCN(C(=O)c2ccc3c(=O)n(CCc4ccccc4)c(=O)[nH]c3c2)CC1,1,3,nt,5,nt,nt
O=C(COc1ccc2c3c(c(=O)oc2c1)CCC3)NCCCN1CCOCC1,-3,15,4,12,nt,nt
CC(C)NC(=O)COC(=O)c1ccc(Cl)c(S(=O)(=O)N2CCCC2)c1,nt,40*,-4,7,124*,95*
CC(C)Sc1nc2ccccc2n2cnnc12,-1,2,4,7,nt,nt
Cc1cccc2c(=O)n3c(cc12)-c1[nH]c2ccccc2c1CC3,nt,83*,-23,9,168*,110*
O=C1C=CN2CCOCC2C1 (centres undefined),nt,1,3,14,nt,nt
COC(CNC(=O)c1cnn2c(C)c(Cc3ccccc3)c(C)nc12)OC,-4,78*,-29,10,2,-4
C=CC(=O)Nc1cccc(Oc2ccnc(Nc3ccc(N4CCN(C)CC4)cc3)n2)c1,nt,-1,-4,2,nt,nt
COc1ccc2c(c1)CCC1(C)CC(=O)C=C21 (centres undefined),nt,39*,-21,37*,46*,45*
Nc1nc2nc(-c3ccc(F)cc3)cc(C(F)(F)F)n2n1,-9,41*,-71,-7,50*,40*
CCCc1cc(-n2ccnc2C)n2c(nc3ccccc32)c1C#N,nt,7,-6,5,nt,nt
O=C(OCc1cnc(Cl)s1)c1ccccc1Cl,2,0,4,0,nt,nt
COc1ccc(-c2oc3ncnc(NCCCN4CCOCC4)c3c2-c2ccc(OC)cc2)cc1,-1,108*,-13,14,+,+
Cc1ccc2[nH]c(=O)c3cc(C(=O)N4CCN(C(=O)c5ccco5)CC4)sc3c2c1,1,16,-15,17,nt,nt
COc1cc(-c2c(C#N)c(N)nc3c2CCCC3)ccc1O,0,9,13,9,nt,nt
Cc1cc(=O)oc2cc(NC(=O)c3ccccc3Cl)ccc12,-1,96*,-93,22,0,0
C/C=C(\C)C(=O)NNC(=O)c1sc(-c2ccccc2)nc1C,2,3,0,27,nt,nt
N#Cc1nc(-c2ccccc2)oc1NCc1ccco1,1,101*,-43,17,59*,50*
CC(Oc1ccc(C#N)cc1)C(=O)N1CC=C(c2ccccc2)CC1 (centres undefined),nt,0,8,8,nt,nt
COc1ccccc1CNC(=O)NC1CCN(CC(=O)Nc2ccc3c(c2)OCCO3)CC1,nt,nt,8,nt,nt,nt
CCN(C(=O)c1coc(=O)c(Br)c1)c1ccc2c(c1)OCO2,-2,80*,11,24,+,183*
CCc1cc2c(=O)c(-c3ccc4c(c3)OCCO4)coc2c(CN2CCCCC2C)c1O (centres undefined),-2,45*,-49,14,70*,70*
CCOC(=O)c1[nH]c2ccc(OC)cc2c1NC(=O)c1cccc(OC)c1,2,2,2,16,nt,nt
SMILES,RecA splice inh,Mtb FBA inh,CCHFV vOTU inh,GDH-TPI counter-1,Mtb FBA confirm,GDH-TPI counter-2
C=C(C)CSc1cc(C)c(C#N)c2nc3ccccc3n12,-98,17,-19,-2,nt,nt
Nc1c(C(=O)NCCN2CCOCC2)c2nc3ccccc3nc2n1Cc1ccccc1,-140,91*,-43,3,7,3
O=C(c1cccn2c(=O)c3cc(Cl)ccc3nc12)N1CCC2(CC1)OCCO2,-176,34*,-40,21,46*,39*
N#Cc1c(N2CCOCC2)nc(-c2ccco2)c2c1CCCC2,-3,37*,-2,16,93*,71*
Cc1cccc(C)c1NC(=O)CN(C)C(=O)Cn1c(=O)cnc2ccccc21,-8,-1,-1,-7,nt,nt
CC(OC(=O)c1ccco1)C(=O)NCc1ccc2c(c1)OCO2 (centres undefined),-1,2,-2,-7,nt,nt
COc1ccc(C2CC(c3ccc(F)cc3)=NN2c2ccccc2)cc1OC (centres undefined),13,11,-12,-10,nt,nt
O=C(c1cc2c(=O)n3ccccc3nc2s1)N1CCOCC1,-9,79*,-85,25,+,+
O=C(COC(=O)c1cc(-c2cccs2)nc2ccccc12)NC1CCS(=O)(=O)C1 (centres undefined),-90,48*,-101,15,44*,29*
CC(=O)N=C(N)Sc1nc2ccccc2[nH]1,6,-3,5,-7,nt,nt
COc1cc(Nc2ccn3nccc3n2)cc(OC)c1OC,nt,-3,-2,9,nt,nt
Cc1ccc(C(=O)NC2CCCCN(Cc3cccc(Cl)c3)C2=O)c(C)c1 (centres undefined),nt,nt,5,nt,nt,nt
CCOc1ccc2[nH]c(=O)c(CN(Cc3ccco3)C(CC)c3nnnn3Cc3ccccc3)cc2c1 (centres undefined),19,27*,14,-9,+,+
Cc1cc2nn(-c3ccc(Cl)cc3)nc2cc1N,21,41*,-20,7,111*,97*
Cc1cc2c([nH]c3ccccc32)c(C)n1,-19,96*,-149,0,2,-7
Cn1c(O)c(/C=N/NC(=O)c2cc3ccccc3cc2O)c2ccccc21,0,-8,20,18,nt,nt
O=c1[nH]c2c(oc3ccccc32)c(=O)n1Cc1ccccc1,-2,16,3,2,nt,nt
COc1ccc(-c2sc(C(=O)c3ccc(Cl)cc3Cl)cc2CC(=O)O)cc1,-39,45*,-3,16,73*,55*
C=CCNc1nc(N)c([N+](=O)[O-])c(NCc2ccccc2)n1,-1,-1,nt,20,nt,nt
CN(CCOc1ccc(Cl)cc1)C(=O)c1cc(-c2ccco2)nc2ccccc12,19,37*,-28,7,174*,127*
CN1CCN(CCCNC(=O)c2ccc(/C=C3\Oc4ccccc4N(Cc4ccccc4F)C3=O)cc2)CC1,-54,55*,-28,17,-1,-4
c1ccc(-c2cc(-c3nc4ccccc4[nH]3)c3ccccc3n2)cc1,6,60*,-30,23,69*,71*
CCOC(=O)CN1C(=O)N(c2ccc(OC)cc2)[C@H]2CC3c4ccccc4C[C@]3(C)[C@@H](C(=O)N(C)C3CCCCC3)C[C@H]21 (some centres undefined),nt,nt,4,nt,nt,nt
O=C(c1c[nH]c2ccc(S(=O)(=O)N3CCC4(CC3)OCCO4)cc2c1=O)N1CCC2(CC1)OCCO2,-1,34*,1,-2,46*,44*
